Hits are enriched below; roughly 11% of the tested compounds scored in any of these assays.
HPGD inh: qHTS Assay for Inhibitors of HPGD (15-Hydroxyprostaglandin Dehydrogenase); Potency, µM, for the others: at the highest dose activity change, negative = inhibition, hits mostly inhibitors; 15-hydroxyprostaglandin dehydrogenase [NAD(+)] (Homo sapiens), P15428; purified HPGD, NADH fluorescence kinetic, PGE2 substrate; 150,000 compounds, 4.3% hits; note: potency is the fitted concentration of half-maximal effect
Target sequence (P15428 whole entry, looked up): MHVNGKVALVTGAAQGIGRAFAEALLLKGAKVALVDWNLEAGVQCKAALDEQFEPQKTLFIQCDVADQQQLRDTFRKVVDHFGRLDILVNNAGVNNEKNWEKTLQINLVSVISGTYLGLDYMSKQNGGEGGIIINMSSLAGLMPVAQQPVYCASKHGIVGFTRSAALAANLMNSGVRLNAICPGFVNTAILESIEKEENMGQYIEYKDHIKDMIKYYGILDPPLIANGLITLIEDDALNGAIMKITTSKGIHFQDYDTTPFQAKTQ
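NADH formation kinetics: reaction with 30 uM PGE2 and 1 mM NAD+ (final), 20 nM enzyme, Tris-HCl pH 8 with Tween 20, after 15 min compound preincubation at room temperature. Fluorescence change, last versus first of five reads.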
ALDH1A1 inh: qHTS Assay for Inhibitors of Aldehyde Dehydrogenase 1 (ALDH1A1); 220,000 compounds, 7.3% hits; Purified ALDH1A1, NADH fluorescence, propionaldehyde substrate; Potency, µM (top dose mostly 75.3 µM), for inactives: at the highest dose activity, negative = inhibition, most hits filed as inhibitors; Aldehyde dehydrogenase 1A1 (Homo sapiens), P00352;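 note: potency is the fitted concentration of half-maximal effect; plate controls were no enzyme wells and a reference inhibitor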
PNC inhibitor: High Content Assay for Compounds that inhibit the Assembly of the Perinucleolar Compartment | 140,000 compounds, 3.1% hits | activity change (PNC), negative = inhibition, % at 10 µM | PC3M PTB-GFP, PNC prevalence imaging, 16 h; active compounds read low;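 active = readout at or below -70, meaning at least 70% loss of cells showing the perinucleolar compartment, a nuclear body marking cancer cells; inconclusive = readout between -30 and a set limit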;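 note: plate controls were DMSO wells for no effect and camptothecin positive control wells for full effect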
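Read-out is percentage of cells bearing a perinucleolar compartment, from automated 20x imaging of fixed, Hoechst-stained PC3M PTB-GFP cells. Cells were seeded 4 h, then exposed 16 h to compound (23 nl of library stock) in duplicate plates.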
Starred values were filed as active, the others as inactive; [ ] = dose if it differs, or a comment. Unless noted, calls come from the whole dose curve; as a rule, active = well fitted inhibition curve with a large enough effect (not every such curve was filed as active); inconclusive = small, poorly fitted or top-dose-only effect, or another doubt; inactive = no such curve, though single readings can be large or run the other way. Unless noted, % is set by controls: 0 for no effect and ±100 for the full control effect.

`CC1(C)CC(=O)C2=C(C1)NC(SCC(=O)Nc1ccccc1)=C(C#N)C2c1ccco1` (stereo not drawn) gave HPGD inh -8%, ALDH1A1 inh 13µM* and PNC inhibitor -23.
`COc1ccc2oc(=O)c(-c3nc4ccccc4o3)cc2c1` gave HPGD inh inconclusive, ALDH1A1 inh inconclusive and PNC inhibitor -81*.
Screening CC(=O)Nc1cccc(NC(=O)c2ccc(Br)cc2)c1 returned ALDH1A1 inh 3%.
Screening O=C(N/C(=C\c1ccccc1)C(=O)N1CCN(CCO)CC1)c1ccccc1 returned HPGD inh -1%, ALDH1A1 inh 3% and PNC inhibitor -12.
`CCNC(=S)N(CCc1c(C)[nH]c2ccccc12)Cc1cc(OC)c(OC)c(OC)c1` gave HPGD inh -10%, ALDH1A1 inh 10% and PNC inhibitor 41.
For COc1cccc(CN2CCNC(=O)C2CC(=O)O)c1OC (stereo not drawn) the results were HPGD inh -4%, ALDH1A1 inh inconclusive and PNC inhibitor inconclusive.
For CCOc1ccccc1N(CC(=O)Nc1ccc(S(=O)(=O)N2CCOCC2)cc1)S(=O)(=O)c1ccccc1 the results were HPGD inh -10%, ALDH1A1 inh -12% and PNC inhibitor inconclusive.
Screening CC(=O)COc1cc(C)cc2oc(=O)cc(-c3ccccc3)c12 returned ALDH1A1 inh 2.2µM*.
`O=C(c1cccnc1)N1CCc2ccccc2C1` gave HPGD inh 32µM*, ALDH1A1 inh 2% and PNC inhibitor 11.
For CCOC(=O)c1ccccc1NC(=O)CSc1nnnn1C the results were HPGD inh -9%, ALDH1A1 inh -3% and PNC inhibitor 29.
Screening Cc1ccc(-n2cc(CNCCN3CCOC3=O)c(-c3cccc(C)c3)n2)cc1 returned ALDH1A1 inh 7.1µM*.
For COc1ccc2c(c1)C(=O)[C@H](OC(=O)NCCOc1ccccc1)[C@@H](c1ccc(OC)c(Br)c1)O2 the results were HPGD inh -28% and ALDH1A1 inh inconclusive.
O=C(Cn1c(=O)n(-c2ccc(F)cc2)c(=O)c2sccc21)c1ccccc1 was read as HPGD inh -17%, ALDH1A1 inh -2% and PNC inhibitor -22.
Screening O=C(NCc1ccccc1F)C1CCCN1C(=O)NCc1ccccc1 (stereo not drawn) returned HPGD inh -6%, ALDH1A1 inh -1% and PNC inhibitor -10.
For Cc1c(Cl)c([N+](=O)[O-])nn1CCCC(=O)Nc1sc2c(c1C(N)=O)CCC(C)C2 (stereo not drawn) the results were HPGD inh 5µM*, ALDH1A1 inh 5% and PNC inhibitor 48.
Screening Cc1cc2ccccc2c(=O)n1CC(=O)NCC(=O)N(C)C1CCCCC1 returned HPGD inh inconclusive, ALDH1A1 inh inactive and PNC inhibitor -2.
For Cc1[nH]ccc(=O)c1OCc1ccc(Cl)cc1 the results were HPGD inh -13%, ALDH1A1 inh 10% and PNC inhibitor -124*.
Screening CCC(C)NC(=O)C1=C(C)C(=O)OC12CCC(C)CC2 (stereo not drawn) returned HPGD inh -5%, ALDH1A1 inh 7% and PNC inhibitor 6.
`Cc1ccc(C(C)C)c(Oc2nnnn2-c2ccccc2)c1` gave HPGD inh -3%, ALDH1A1 inh 18µM* and PNC inhibitor inconclusive.
`CC(=O)OCC(=O)[C@@]1(O)CC[C@@H]2[C@H]3CCC4=CC(=O)CC[C@]4(C)[C@]3(F)[C@@H](O)C[C@@]21C` gave HPGD inh 1% and ALDH1A1 inh -2%[20.9 µM].
Screening O=C(NCc1ccccc1)c1cccc(NS(=O)(=O)c2cccc3cccnc23)c1 returned HPGD inh -2%, ALDH1A1 inh 0.5µM* and PNC inhibitor 14.
`Cn1c(SCC(=O)N2CCOCC2)nc(O)cc1=O` gave HPGD inh -20%, ALDH1A1 inh 4% and PNC inhibitor -11.
For CC1=NC(C#N)=C(C#N)NC(C)(C)C1 the results were ALDH1A1 inh 5%.
For CC(C)CC(=O)Nc1cccc(C(=O)Nc2ccccc2C(=O)O)c1 the results were HPGD inh -15%, ALDH1A1 inh -8% and PNC inhibitor 11.
For Cc1cc(C)nc(NC(=O)C(c2ccccc2)c2ccccc2)c1 the results were HPGD inh -1%, ALDH1A1 inh 14µM* and PNC inhibitor 35.
`COc1ccc(Cl)cc1N(C(C)C(=O)NC1CCCC1)S(C)(=O)=O` (stereo not drawn) gave ALDH1A1 inh -7%.
Cn1c(SCC(=O)c2ccc3c(c2)NC(=O)CO3)nc2ccccc21 was read as ALDH1A1 inh 3%.
Screening Cc1ccc2[nH]c(=O)c(CN(CCCN3CCOCC3)C(=O)Nc3cccc(Cl)c3)cc2c1 returned HPGD inh -2%, ALDH1A1 inh -11% and PNC inhibitor inconclusive.
For COC(=O)C(Cc1ccccc1)NC(=O)C12CC3CC(CC(C3)C1)C2 (stereo not drawn) the results were HPGD inh -2%, ALDH1A1 inh -7% and PNC inhibitor inconclusive.
`NC(=S)Cc1nc(-c2ccccc2)cs1` gave HPGD inh -17%, ALDH1A1 inh 3.2µM* and PNC inhibitor -15.
`N#Cc1ccccc1-c1nc(NCCN2CCOCC2)c2ccccc2n1` gave ALDH1A1 inh 11%.
Screening COc1cccc(/C=C2\SC(=S)N(N3CCOCC3)C2=O)c1OC returned HPGD inh -9%, ALDH1A1 inh 14µM* and PNC inhibitor -8.
`O=C(CSc1nnc(-c2ccc(S(=O)(=O)N3CCOCC3)cc2)o1)c1ccccc1F` gave HPGD inh -11%, ALDH1A1 inh inconclusive and PNC inhibitor inconclusive.
For C/C(=N/NC(=O)c1ccncc1)c1ccccc1Cl the results were HPGD inh -5% and ALDH1A1 inh 8%[13.5 µM].
For O=C(NC(Cc1c[nH]c2ccccc12)c1nnc2n1CCCCC2)c1ccccc1 (stereo not drawn) the results were HPGD inh -5%, ALDH1A1 inh 3% and PNC inhibitor 52.
For Cc1cc(N2CCOCC2)nc(-c2ccc([N+](=O)[O-])cc2)n1 the results were HPGD inh 4%, ALDH1A1 inh -5% and PNC inhibitor 71.
O=C(COc1ccc(S(=O)(=O)N2CCCCC2)cc1)NCc1cccnc1 was read as HPGD inh -3%, ALDH1A1 inh -9% and PNC inhibitor 12.
For CCn1c(/C=C2\C(=O)N(C)c3ccccc32)nc2ccccc2c1=O the results were HPGD inh 2%, ALDH1A1 inh inconclusive and PNC inhibitor inconclusive.
Screening CCOC(=O)c1sc(NC(=O)CSc2n[nH]c(-c3ccncc3)n2)c(C#N)c1C returned HPGD inh 5µM*, ALDH1A1 inh 35µM* and PNC inhibitor 34.
Screening COC(=O)[C@@H]1[C@@H](C)N(CCc2cc(OC)c(OC)c(OC)c2)C(=O)N[C@H]1c1ccccc1 returned HPGD inh -7% and ALDH1A1 inh 8%[13.5 µM].
`Cc1cccc(C)c1NC(=O)[C@H](C)N` gave HPGD inh 0% and ALDH1A1 inh 6%[20.9 µM].
`COc1ccc2c(CC(=O)Nc3ccc(OC)nc3)coc2c1` gave ALDH1A1 inh -4%.
COC(=O)C1=C(C)N(CC2CC2)C(=O)N[C@H]1c1ccccc1 was read as HPGD inh 4% and ALDH1A1 inh 11%[13.5 µM].

Screens (PubChem BioAssay)
